Reference: PubChem BioAssay AID1851 (National Center for Advancing Translational Sciences (NCATS), 2009)
“And” between values parts separate entries of the source, which are not always exact repeats. Equal values may be shown once. Out of some 16,000 compounds screened, about 2,600 (16%) were called active. Roughly 20% stayed inconclusive and do not appear here. Calls come from the whole dose curve; as a rule, active = well fitted curve in the direction sought with a large enough effect; inconclusive = small, poorly fitted or top-dose-only effect, or effect the other way; inactive = no such curve, though single readings can be large or run the other way. Only a sample is shown.

Molecular target: Cytochrome P450 2D6 (Homo sapiens) (UniProt P10635)
Sequence (P10635 whole entry, looked up): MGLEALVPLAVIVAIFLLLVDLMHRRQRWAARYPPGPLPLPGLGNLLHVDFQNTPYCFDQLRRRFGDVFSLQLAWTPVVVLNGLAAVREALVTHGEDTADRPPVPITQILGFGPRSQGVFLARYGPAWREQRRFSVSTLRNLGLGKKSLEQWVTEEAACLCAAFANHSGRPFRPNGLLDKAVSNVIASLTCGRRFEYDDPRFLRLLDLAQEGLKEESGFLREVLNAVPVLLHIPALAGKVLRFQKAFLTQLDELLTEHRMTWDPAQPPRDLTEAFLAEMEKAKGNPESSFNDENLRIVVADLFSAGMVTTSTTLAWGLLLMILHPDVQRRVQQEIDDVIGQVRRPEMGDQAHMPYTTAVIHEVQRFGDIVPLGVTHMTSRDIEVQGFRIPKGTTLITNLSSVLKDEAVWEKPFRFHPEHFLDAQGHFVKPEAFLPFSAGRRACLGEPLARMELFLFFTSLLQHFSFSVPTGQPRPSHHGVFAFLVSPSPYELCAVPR
Assay: Cytochrome panel assay with activity outcomes
Conditions: recombinant CYP, pro-luciferin dealkylation, luminescence, p450-cyp2d6; series mostly up to 57.1 µM; activity, negative = inhibition: at the top concentration
% is set by controls: 0 for no effect and ±100 for the full control effect.

SMILES | activity, negative = inhibition | AC50
COC(=O)c1ccc(OCC2c3cc(OC)c(OC)cc3CCN2C(=O)C2CC2)cc1 (stereo unspecified) | -12.4% (inactive) | 
Clc1ccccc1-c1nccc(-n2ccnc2)n1 |  | 7.94 µM (active)
CCc1c(C)c(C#N)c2nc3ccccc3n2c1N1CCN(c2cc(C)ccn2)CC1 | -6.92% (inactive) | 
CCN1C(=O)[C@@H]2[C@H]3C(=CC[C@@H]2C1=O)C1(OCCCO1)[C@H]1O[C@@H]1[C@H]3O | -15.6% [at 11.4 µM] (inactive) | 
CCOC(=O)[C@]1(CC(=O)O)CCCC1=O | -6.09% [at 11.4 µM] (inactive) | 
c1cncc(-c2nnc3n2C2(CCCCC2)Cc2ccccc2-3)c1 | -2.67% (inactive) | 
Cc1ccc(CSC(N)=Nc2ccccc2)cc1C |  | 0.794 µM (active)
COC(=O)[C@H](C)[C@@H]1C[C@@]1(C)[C@@H](NC(=O)OCc1ccccc1)c1ccccc1 | -2.56% (inactive) | 
C[C@H](C(=O)c1ccncc1)c1ccccn1 | -3.93% [at 11.4 µM] (inactive) | 
CN(C)C(=O)c1ccc(-c2ccc3ncnc(N4CCNCC4)c3c2)cc1 | -14% (inactive) | 
COC(=O)N[C@H](c1ccccc1)[C@@]1(C)C[C@@H]1[C@@H](C)C(=O)Nc1ccc2ccccc2c1 |  | 0.0316 µM (active)
O=C1C[C@@H](O)[C@@H](O)[C@H]2[C@@H]3C(=O)N(C4CCCCC4)C(=O)[C@@H]3CC[C@H]12 | 9.04% [at 11.4 µM] (inactive) and 6.81% [at 11.4 µM] (inactive) and 7.19% [at 11.4 µM] (inactive) | 
O=c1c(-c2ccc(F)cc2)nc2cncnc2n1C1CC1 | 3.81% (inactive) | 
CC(C)CN1CC[C@@]2(CCCN(C(=O)c3csnn3)C2)C1 |  | 0.501 µM (active)
CC1CCN(CC(=O)N2c3ccccc3Sc3cc4ccccc4cc32)CC1 |  | 3.98 µM (active)
OCCN(CCO)c1ncnc2nc[nH]c12 | -3.25% [at 11.4 µM] (inactive) | 
COc1ccc2ccccc2c1/C=C\C(=O)c1ccccc1 | 7.33% [at 11.4 µM] (inactive) | 
CCOc1cc2c(C)cc(=O)oc2cc1Cl | -2.51% (inactive) | 
Cc1noc(C)c1-c1nccc(N2CCN(C)CC2)n1 | -12.7% (inactive) | 
CN(C)C(=O)c1ccc(-c2nc(NC3CCNCC3)c3ccccc3n2)cc1 | -2.47% (inactive) | 
Cc1cc(C)c2nc3c(c([C@H](O)[C@@H]4CCCCN4)c2c1)CC/C3=C/c1ccc(Cl)cc1 | 0.19% [at 11.4 µM] (inactive) | 

SMILES | activity, negative = inhibition | AC50
COc1ccc(Nc2ncc3c(n2)CC(c2ccc(C)cc2)CC3=O)cc1 (stereo unspecified) | -9.28% (inactive) | 
Cn1ncc(Cl)c1C(=O)Nc1cccnc1 | -14.2% (inactive) | 
C=CC[C@H](N)C(=O)O | 1.56% (inactive) | 
CCN(CC)CCCNC(=O)C1CCC(=O)N(c2ccc(OC)cc2)C1c1ccc(F)cc1 (stereo unspecified) | 4.23% (inactive) | 
COc1cccc(/C=N\NC(=O)C2C(=O)NCC2c2ccccc2)c1O (stereo unspecified) | -4.87% (inactive) | 
COc1ccc(CNc2nc(-c3ccccc3CN(C)C)nc3ccccc23)c(OC)c1 |  | 10 µM (active)
Cc1ccc(S(=O)(=O)CCc2nnc(NC(=O)COc3cccc(C)c3)s2)cc1 | 4.01% (inactive) | 
Cc1ccccc1-c1cncnc1N1CCN(C)CC1 |  | 12.6 µM (active)
CCn1c(SCC(=O)NC(=O)NCc2ccco2)nnc1-c1cccs1 | -27.5% (inactive) | 
Cc1cc(C(F)(F)F)nn1CC(=O)Nc1cccnc1 |  | 12.6 µM (active)
CC(/C=C1\N=C(SCc2ccccc2Cl)SC1=O)=C\c1ccccc1 | 15.6% (inactive) | 
N=C(C[C@@H](O)COc1ccccc1-c1ccccc1)N1CCCCC1 |  | 31.6 µM (active)
COc1ccc(Oc2ncc3ncc(=O)n(C[C@H]4CCCO4)c3n2)cc1 | 4.88% (inactive) | 
O=c1c(-c2ccc(O)cc2)coc2cc(O)cc(O)c12 |  | inactive
CC(C)COP(=O)(c1ccc(N(C)C)cc1)C(O)c1ccccc1F (stereo unspecified) | 3.33% (inactive) | 
CCC/C=C(\CCC)C(NC(=O)c1cccs1)c1ccc(C(=O)OC)cc1 (stereo unspecified) | -6% (inactive) | 
NC(=O)C1CCN(C(=O)CN2C(=O)c3ccccc3S2(=O)=O)CC1 | 8.05% (inactive) | 
NC(N)=N[C@@H]1C(O)[C@H](N=C(N)N)[C@@H](O)C(O)[C@H]1O (stereo partly specified) | 4.19% [at 11.4 µM] (inactive) | 
CC1CN(C(=S)NC(=O)c2ccc([N+](=O)[O-])cc2)CC(C)O1 (stereo unspecified) | -6% (inactive) | 
CSc1ccccc1NC(=O)CSCc1ccc(C)cc1 |  | 14.1 µM (active)
CCS(=O)(=O)N1CCC(C(=O)NCc2ccccc2OC)CC1 | -5.28% (inactive) | 

SMILES | activity, negative = inhibition | AC50
CCN(CC)c1cc(C)c2cc(NC(=O)CNC(C)=O)ccc2n1 | -22.7% (inactive) | 
C#CCCCO/N=C1/C[C@@H](O)[C@@H](O)[C@@H]2[C@@H]3C(=O)N(CCC(=O)OCC)C(=O)[C@H]3CC[C@@H]12 | -5.32% [at 11.4 µM] (inactive) | 
C=CCn1c(Cc2c[nH]c3ccccc23)nnc1SCC(=O)NCc1ccccc1 |  | 15.8 µM (active)
Cn1cc(-c2nc3cnc(Oc4ccccc4)nc3n(C)c2=O)c2ccccc21 | 6.63% (inactive) | 
Cc1ccc(N2CCN(CCC(=O)O)CC2)cc1 | -9.16% [at 11.4 µM] (inactive) | 
O=C(CCCCCN1C(=O)c2ccccc2C1=O)NCc1ccccn1 |  | inactive
O=c1cnc2cnc(Oc3ccccc3)nc2n1Cc1ccc(F)cc1 | -20.8% (inactive) | 
c1ccc2c(c1)C(=Nc1ccc(N=C3c4ccccc4-c4ccccc43)cc1)c1ccccc1-2 | -8.16% [at 11.4 µM] (inactive) | 
CCS(=O)(=O)N1CCC(C(=O)NCCCN2CCCC2)CC1 | -1.23% (inactive) | 
O=C1C=C(Nc2nc(C(=O)O)cc(=O)[nH]2)c2ccccc2C1=O | -6.72% [at 11.4 µM] (inactive) | 
CCCC(=O)Nc1nc2n(n1)C(c1ccccc1)CC(=O)N2 (stereo unspecified) | 22.6% (inactive) | 
O=C(Nc1ccccc1N1CCOCC1)c1cnccn1 | -17.2% (inactive) | 
CC(C)Nc1cc(C(F)(F)F)nc(-c2ccccn2)n1 | 14.4% (inactive) | 
COc1cc2cc(CN(CCCO)S(=O)(=O)c3ccccc3Cl)c(=O)[nH]c2cc1OC | 5.86% (inactive) | 
COCCN=C1Sc2nc3c(C)cccc3cc2CN1Cc1ccco1 |  | 14.1 µM (active)
CC(C)[C@H](CO)Nc1nc(Nc2ccc(C(=O)O)c(Cl)c2)c2ncn(C(C)C)c2n1 | 2.31% (inactive) | 
Cc1ccc(C2CC2C(=O)NN)cc1 (stereo unspecified) | -14.7% (inactive) | 
COc1ccc(/C=N/n2c(C)nnc2C)c(OC)c1 | -1.27% (inactive) | 
c1csc(CNc2nc(-c3ccc4c(c3)OCO4)nc3ccccc23)c1 |  | 10 µM (active)
CN(C)c1ccc(-c2cncnc2Nc2ccc(F)cc2)cc1 |  | 25.1 µM (active)
Cn1c(=NC(=O)CCl)sc2ccccc21 | -4.21% (inactive) | 

SMILES | activity, negative = inhibition | AC50
NC([N-]/N=C/c1ccccn1)=[S]=[Fe].O=S(=O)(O)O | 8.09% [at 11.4 µM] (inactive) | 
CCCCNC(=O)CCn1c(=S)[nH]c2cc3c(cc2c1=O)OCO3 |  | inactive
COc1cccc(-c2csc(N3CCN(CC(=O)NNC(=O)c4ccc(Cl)cc4)CC3)n2)c1 | -17.2% (inactive) | 
CN(C)Cc1ccccc1-c1nccc(NCc2cccs2)n1 |  | 1.58 µM (active)
COc1cc(NC(=O)c2ccccc2)c(OC)cc1NC(=O)CN1CCN(c2ccccn2)CC1 | -3.63% (inactive) | 
CC1(C)OC[C@@H]2O[C@H](n3cnc4c(N)nc(Cl)nc43)[C@@H](OS(C)(=O)=O)[C@@H]2O1 | 8.22% [at 11.4 µM] (inactive) | 
COc1ccc(NC(=O)CN2c3cccc4cccc(c34)S2(=O)=O)cc1 | -10.1% (inactive) | 
COc1ccc(C(=O)N2CC3(CC(c4cccc([N+](=O)[O-])c4)=NO3)C[C@H]2C(=O)NCC(N)=O)cc1 (stereo partly specified) | -16.3% (inactive) | 
CSc1nc2n(n1)C(c1cccc(F)c1)C(C(=O)Nc1ccc(C)cc1C)=C(C)N2 (stereo unspecified) | 15.7% (inactive) | 
Clc1ccccc1-c1nc(NCc2cccs2)c2ccccc2n1 |  | 12.6 µM (active)
C#CCCCO/N=C1/C[C@@H](O)[C@@H](O)[C@@H]2[C@@H]3C(=O)N(C4CCCCC4)C(=O)[C@H]3CC[C@H]12 | 18.1% [at 11.4 µM] (inactive) | 
C[N+](C)(C)c1ccc([C@H](N)C(=O)O)cc1 | 6.78% [at 11.4 µM] (inactive) | 
CN1CCC(N(C)C(=O)CCc2nc3ccccc3c(=O)[nH]2)CC1 | 5.72% (inactive) | 
CNc1nc(NCCOC23CC4CC(CC(C4)C2)C3)nc(OCC(F)(F)F)n1 | -17% (inactive) | 
CCC(=O)Nc1nonc1-c1nc2ccccc2n1N(C(=O)CC)C(=O)CC | 2.61% (inactive) | 
CCC1OC23CCCCC2C(C#N)(C(=N)O3)C1(C#N)C#N (stereo unspecified) | 8.79% (inactive) | 
CC1(C)CC(=O)C2=C(C1)N(Cc1ccccc1)C(=O)C2(O)C(F)(F)F (stereo unspecified) | 0.612% (inactive) | 
Cc1cc(C)c(-c2cc([C@H](C)O/N=C\[C@@H](C)[C@H](OCc3ccccc3)C(C)C)on2)c(C)c1 | -7.16% [at 11.4 µM] (inactive) | 
